The source of these data is PubChem BioAssay AID687001 (Broad Institute, 2013).

Entries with a potency or affinity are not part of this list. Values without a mark were called inactive.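 The calls were made as follows: active = signal-lowering compounds whose fitted half-maximal concentration is at or below twice the top tested dose in every run; inconclusive = runs disagree, flat 30 to 70% inhibition, or poor curve fit; inactive = the rest.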

The target of this assay is Protein S100-A4 (Homo sapiens) (UniProt P26447). Put plainly: S100A4-myosin IIA binding inhibitor potency, dose response, biochemical, fluorescence polarization, cherry-picked hits (AID 687001).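 Also: 0% = DMSO neutral control wells and -100% = TFP positive control wells.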 As to conditions: FP, S100A4/TAMRA-myosin IIA peptide binding; series mostly up to 11 µM; activity change, negative = inhibition: at the top concentration. In general terms: Fluorescence polarisation rises when a labelled molecule tumbles more slowly, as on binding a larger partner.
Chain of Protein S100-A4 (Homo sapiens) (P26447 whole entry, looked up): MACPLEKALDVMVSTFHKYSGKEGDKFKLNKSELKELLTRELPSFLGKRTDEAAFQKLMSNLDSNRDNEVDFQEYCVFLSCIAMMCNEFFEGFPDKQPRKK
Take `O=C(CC1C[C@H](C(=O)N2CCCCC2)[C@@]2(CCc3ccccc3)c3[nH]c4ccccc4c3CCN2C1=O)NCCC1=CCCCC1` (some centres undefined): the “activity change, negative = inhibition” value is -5.01%.

For `CCCCCN(C(=O)CCC(=O)OCC(=O)Nc1cccc(SC)c1)c1c(N)n(CCCC)c(=O)[nH]c1=O`, the “activity change, negative = inhibition” value was -0.499%. Regarding `O=C(Cc1ccccn1)N[C@@H]1CC[C@@H](CCNS(=O)(=O)c2cccc(F)c2)O[C@H]1CO`, the “activity change, negative = inhibition” value was 9.21%. The figure for `O=C1CC(c2ccccc2)NN1` (centres undefined) is -3.19%; for `C[C@H]1CN([C@@H](C)CO)C(=O)c2cc(NC(=O)CCC(F)(F)F)ccc2O[C@@H]1CN(C)S(=O)(=O)c1cn(C)cn1` it is 0.537% [at 10 µM]; for `O=C(O)c1ccc(/C=C2\SC(=S)N(NC(=O)c3ccccc3)C2=O)cc1` it is 12.4%.

Consider `C[C@@H]1CN([C@H](C)CO)S(=O)(=O)c2ccc(C#C[C@@H](C)O)cc2O[C@@H]1CN(C)C(=O)C1CC1`, for which the “activity change, negative = inhibition” value was 3.2%. The figure for `Cc1ccc(OCCOCCn2cnc3ccccc3c2=O)c([N+](=O)[O-])c1` is 3.84%; for `Cc1ccc2c(c1)C(c1ccccc1)N(C(=O)c1ccccc1[N+](=O)[O-])CC(=O)N2` (centres undefined) it is -1.9%; for `Cn1c(-c2ccc(Cl)cc2)cnc1NCc1cc2c(cc1[N+](=O)[O-])OCO2` it is -4.69%. Regarding `COC(=O)[C@]12CCCCC=C1N(Cc1ccc(Cl)cc1Cl)C(=O)[C@H](CC(=O)N1CCCC1)C2`, the “activity change, negative = inhibition” value is -3.46%. The figure for `C[C@@H]1CN([C@H](C)CO)C(=O)c2cc(NC(=O)C3CC3)ccc2O[C@@H]1CN(C)C(=O)Nc1ccc2c(c1)OCO2` is -3.23% [at 10 µM]; for `COc1ccc2c(c1OC)C(=O)N1N=C(c3ccc(Cl)cc3)CC21` (centres undefined) it is 0.647%.

`CC(C)(C)[C@H]1COC(=O)CC/C=C\C[C@H](CC(=O)N(CCO)Cc2ccccc2)C(=O)N1`: the “activity change, negative = inhibition” value is -3.22%.
